Records with an inconclusive call do not appear. Calls of active or inactive are those of the source. The call rests on the fitted dose curve; in most records, active means well fitted cell-killing curve with a large enough effect; inconclusive means small, poorly fitted or top-dose-only effect, or effect the other way; inactive means no such curve, though single readings can be large or run the other way.
Potency means the concentration at half of the fitted maximal effect.

A short description of this assay: Viability qHTS for spleen associated tyrosine kinase inhibitor (SYKi) drug resistant MV4-11 cells (AID 1963824). Further: nearly all actives have a fitted effect of over 35% in size. The conditions noted are these: SYKi-resistant MV4-11 viability, CellTiter-Glo, 72 h; series mostly up to 45 µM. The method, boiled down:
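CellTiter-Glo luminescence, read 10 min after reagent addition, reports viability after a 72 hr compound exposure. Cells are an MV4-11 line made resistant to SYK inhibition, seeded at 500 per well onto compound-containing plates.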
Background: qHTS replaces the single test concentration by a dilution series.
Turning to `CCCCCn1cc(C(=O)Oc2cccc3cccnc23)c2ccccc21`, the Potency was 23.1 µM (active).

`Cc1ccc(-n2nccn2)c(C(=O)N2CCN(c3nc4cc(Cl)ccc4o3)CCC2C)c1` (centres undefined): the Potency was 9.2 µM (active).

Regarding `CC1=CC2/C=C(\C)CCC(O)C(O)C(O)CC(=O)C23C(=O)NC(CC(C)C)C3C1C` (centres undefined), the Potency was 1.78 µM (active).

Take `COC(=O)CC1CC2(C(=O)c3c(O)cccc3C2(O)C(=O)OC)C(C)O1` (centres undefined): the Potency was 16.1 µM (active).

In the case of `CCC1(O)CCC2C3CCC4=CC(=O)CCC4C3CCC21CC` (centres undefined), the Potency was 14.6 µM (active).

For `Cc1sc2c(c1C)C(c1ccc(Cl)cc1)=NC(CC(=O)OC(C)(C)C)c1nnc(C)n1-2` (centres undefined), the Potency is 0.116 µM (active).

With `COC1CC(=O)C23C(=O)NC(CC(C)C)C2C(C)=C(C)C(OO)C3/C=C(\C)CCC(O)C1O` (centres undefined), the Potency was 7.96 µM (active).

With `CC(CCc1ccc(O)cc1)O[C@@H]1O[C@H](CO[C@H]2OC[C@](O)(CO)[C@H]2O)[C@@H](O)[C@H](O)[C@H]1O` (some centres undefined), the Potency result is “inactive”.

As for `C[C@@H]1C[C@@H](O)[C@]2(O)O[C@@H]3C[C@@]4(C=O)C(CC[C@@H]5C4CC[C@]4(C)[C@@H](C6=CC(=O)OC6)CC[C@]54O)C[C@H]3O[C@@H]2O1` (some centres undefined), the Potency was 0.0317 µM (active).

On to `CCN1C[C@]2(OC(=O)c3ccccc3NC(C)=O)CC[C@H](OC)[C@@]34[C@@H]2C[C@@H]([C@@H]13)[C@@]1(O)C[C@H](OC)[C@H]2C[C@@H]4[C@]1(O)[C@H]2OC`, for which the Potency was 4.11 µM (active).

In the case of `O=C1NC(=O)c2c1c1c3ccccc3n3c1c1c2c2ccccc2n1C1CCC3O1`, the Potency was 0.0164 µM (active).

Consider `C=CCN1CCC2(C)c3cc(O)ccc3C[C@H]1[C@H]2C`, for which the Potency entry was “inactive”.

Regarding `CCOC(=O)Nc1ccc(NCc2c(C)cc(C)cc2C)cc1N`, the Potency is 9.2 µM (active).

`CCC(C)C1NC(=O)C(C(C)=O)=C1O` (centres undefined): the Potency was 29.8 µM (active).

`C#CC1(O)CCC2C3CCC4=CC(=O)CCC4=C3C=CC21C` (centres undefined): the Potency is 18.4 µM (active).

For `C1=C(c2cnc[nH]2)c2ccsc2CC1`, the Potency entry is “inactive”.

As to `C#CCO[C@H]1CN2CCC1CC2`, the Potency entry was “inactive”.

As to `C[C@@H]1O[C@@H](O[C@H]2CC[C@@]3(C)C(CC[C@@H]4C3CC[C@]3(C)[C@@H](C5=CC(=O)OC5)CC[C@]43O)C2)[C@H](O)[C@H](O)[C@H]1O` (some centres undefined), the Potency was 0.2 µM (active).

With `C=C(CO)[C@@]12O[C@@H]1[C@@]1(C)C(=CC2=O)CC[C@@H](O)[C@@H]1C`, the Potency is 5.17 µM (active).

Regarding `CN(C(=O)C(c1ccccc1)c1ccccc1)[C@H](CN1CC[C@H](O)C1)c1ccccc1`, the Potency is 20.6 µM (active).

Regarding `CC(=O)OC[C@]12C[C@H](OC(=O)CC(C)C)C(C)=C[C@H]1O[C@@H]1[C@H](O)[C@@H](O)[C@@]2(C)[C@]12CO2`, the Potency was 0.0089 µM (active).

On to `Cn1ncnc1COc1nn2c(-c3c(F)cccc3F)nnc2cc1C1CCC1`, for which the Potency entry is “inactive”.

On to `CCc1c(C(=O)C(N)=O)c2c(OCC(=O)OC)cccc2n1Cc1ccccc1`, for which the Potency was 2.31 µM (active).

Take `CCCCCn1cc(C(=O)Cc2ccccc2OC)c2ccccc21`: the Potency is 20.6 µM (active).

Turning to `COCC1OC(=O)c2coc3c2C1(C)C1=C(C3=O)C2CCC(=O)C2(C)CC1OC(C)=O` (centres undefined), the Potency was 2.06 µM (active).

For the compound `CCC(C)/C=C(C)/C=C/C1=CC2=C(Cl)C(=O)C(C)(OC(C)=O)C(=O)C2=CO1` (centres undefined), the Potency was 8.05 µM (active).

For the compound `COc1cc2c(cc1O)C1(C)CCC(O)C(C)(C)C1CC2=O` (centres undefined), the Potency entry was “inactive”.

Turning to `C[C@]12CC[C@@H](O[C@@H]3O[C@H](CO)[C@@H](O)[C@H](O)[C@H]3O)C[C@@]1(O)CCC1C2CC[C@]2(C)[C@@H](C3=CC(=O)OC3)CC[C@]12O` (some centres undefined), the Potency was 0.0632 µM (active).

In the case of `C[C@]12CC[C@H](OC3OC(CO)C(O)C(O)C3OC3OC(CO)C(O)C(O)C3O)C[C@@H]1CC[C@@H]1C2CC[C@]2(C)[C@@H](C3=CC(=O)OC3)CC[C@]12O` (some centres undefined), the Potency is 5.44 µM (active).

On to `C/C=C(\C)C(=O)OC1C2C3(C)CCC(OC4CC(OC)C(OC5OC(C)C(O)C(OC)C5O)C(C)O4)CC3CCC23OC32CCC(C(C)=O)C2(C)C1OC(=O)/C(C)=C/C` (centres undefined), for which the Potency was 3.9 µM (active).

For `OC1(c2ccc(Cl)cc2)c2ccccc2C2=NCCN21` (centres undefined), the Potency was 16.4 µM (active).

For the compound `CC(=O)O[C@H]1CC[C@@]2(CI)C(=CC[C@@H]3[C@@H]2CC[C@]2(C)C(=O)CC[C@@H]32)C1`, the Potency was 20.6 µM (active).

Consider `CC(=O)C1CCC2C3CCC4C[C@@H](O)CCC4(C)C3CCC12C` (some centres undefined), for which the Potency was 14.6 µM (active).

As to `C/C=C(\C)C(=O)O[C@@H]1[C@@H](C)[C@]2(O)C3C=C(C)C(=O)[C@@]3(O)CC(CO)=C[C@H]2C2C(C)(C)[C@@]21OC(=O)C(C)CC` (some centres undefined), the Potency was 0.0045 µM (active).
